We go through 65 compounds from PubChem BioAssay AID372 (MTDP, 2006).

The whole screen tested about 100,000 compounds, of which about 770 (0.77%) were called active. Many of the other results were omitted from the sample, so actives are more common in it than they were. A number with no mark means an inactive call. No stated cut-off is given here; in the data, active means inhibition above about 50%; inactive means the rest.

The experiment deals with Gag-Pol polyprotein (Human immunodeficiency virus type 1 group M subtype B (isolate HXB2)) (UniProt P04585). As to the kind of experiment: RNase H inhibition, HIV 1 Gag Pol polyprotein, FRET biochemical assay, screening (AID 372). Conditions: HIV-1 RT RNase H, FRET RNA/DNA substrate fluorescence; at 10 µM; active compounds read high.
For the compound `Nc1c(Cl)cc2c(c1Oc1ccccc1)C(=O)c1ccccc1C2=O`, the inhibition (in general, the relative decrease from the control value, in per cent) was 8%.

In the case of `COc1ccc(-c2csc(/C(C#N)=C\Nc3cc(OC)c(Cl)cc3OC)n2)cc1`, the inhibition was 52% (active). The result for `CCOc1ccc(N(CC(=O)Nc2ccc(C)c(Cl)c2)S(C)(=O)=O)cc1` reads 56% (active); that for `COc1ccc(C(=O)NC(=S)Nc2ccc(-c3nc4ccccc4[nH]3)cc2)cc1[N+](=O)[O-]`, 60% (active). The result for `Cc1ccc(S(=O)(=O)/N=C/c2ccc(F)cc2)cc1` reads 0%. As for `COc1ccc2ccccc2c1/C=C1\C(=O)NC(=O)N(Cc2ccccc2)C1=O`, the inhibition is 40%. The result for `COc1ccc(CC(=O)Nc2ccc(Br)cc2C)cc1OC` reads 50% (active); that for `COc1cccc(/C=C2\C(=O)NC(=O)N(c3ccc(Cl)c(Cl)c3)C2=O)c1`, 1%. For `Cc1nonc1-c1cn2cc(Cl)ccc2n1`, the inhibition is 8%. As to `COc1cc(C(=O)O)c(-n2c(C)ccc2C)cc1OC`, the inhibition is 13%. Consider `Cc1ccc(-c2noc(-c3cccc(I)c3)n2)cc1`, for which the inhibition was 7%. The result for `CCOC(=O)C1CCCN(C(=O)c2cc(C(=O)OC)cc([N+](=O)[O-])c2)C1` (stereo not given) reads 16%. With `CC(C)(C)c1cc(CCC(=O)NCCO)cc(C(C)(C)C)c1O` the figure was 0%; with `O=C(Nc1ccc(-c2nc3ccccc3o2)cc1)c1ccc2ccccc2c1`, 43%; with `N#C/C(=C\c1cccc([N+](=O)[O-])c1)c1nc(-c2cccc([N+](=O)[O-])c2)cs1`, 6%.

For `O=C(Nc1ccc(OC(F)(F)F)cc1)c1cccc(OCc2ccccc2)c1`, the inhibition is 0%. With `O=C(COc1ccc(Br)cc1Cl)Nc1ccc2c(c1)OCO2` the figure was 18%. With `CCc1ccc(C=NC23CN4CN(CN(C4)C2)C3)s1` the figure was 5%; with `N#Cc1c(-c2ccc(Br)cc2)cc(-c2ccc3c(c2)OCO3)c(C#N)c1N`, 48%; with `Cc1ccc(-n2nc3ccc(NC(=O)c4ccc([N+](=O)[O-])c(C)c4)cc3n2)cc1Cl`, 44%. With `C=CCN1C(=O)/C(=C\c2ccc(OCc3ccccc3C)c(OC)c2)SC1=S` the figure was 16%; with `CCOC(=O)C1=C(O)/C(=C/c2ccc(O)c(OC)c2)SC1=Nc1ccccc1`, 50% (active); with `S=C(NCc1ccco1)NC1CCCC1`, 6%.

With `Cc1nc2ccccc2n1C(=O)c1ccc([N+](=O)[O-])cc1`, the inhibition was 0%.

On to `CCn1c(-c2ccccc2C)n[nH]c1=S`, for which the inhibition was 2%. As to `Cc1cc(C)c(/C(O)=C/c2nc3ccccc3oc2=O)c(C)c1`, the inhibition is 0%. The result for `O=C(COc1ccccc1Cl)Nc1ccc2nn(-c3ccccc3)nc2c1` reads 53% (active); that for `O=c1[nH]c(O)c(/C=C2\C=Nc3ccccc32)[nH]1`, 0%. With `O=C1NC(=S)NC(=O)C1=Cc1ccc(-c2ccc(Cl)cc2[N+](=O)[O-])o1` the figure was 42%; with `O=C1NC(=Nc2ccc(O)cc2)S/C1=C/C(Cl)=C/c1ccc([N+](=O)[O-])cc1`, 0%. The result for `COc1ccc(-c2nnc(NC(C)=O)s2)cc1` reads 0%; that for `COc1ccccc1/C=C/C(=O)c1c(-c2ccccc2)c2cc(C)ccc2[nH]c1=O`, 59% (active).

`O=C1C(=O)N(c2cccnc2)C(c2ccc(F)cc2)/C1=C(\O)c1ccc(Cl)cc1` (stereo not given): the inhibition was 2%. The result for `O=C(O)c1ccc(C(=O)Nc2ccccc2Br)c(C(=O)O)c1` reads 54% (active); that for `CCCC1CCC(c2ccc(OCC)cc2)=CC1=O` (stereo not given), 8%. Consider `S=c1[nH]c2ccccc2n1CCOc1ccc(Cl)cc1`, for which the inhibition is 39%.

For `c1ccc(CCCN2CCN(Cc3cccnc3)CC2)cc1`, the inhibition is 5%. With `CCOc1ccccc1OCCOc1ccc(C=O)cc1`, the inhibition is 19%. The result for `COc1ccc(Cl)cc1N(CC(=O)N1CCC(C)CC1)S(=O)(=O)c1ccc(C)c([N+](=O)[O-])c1` reads 6%.

Turning to `O=C(O)c1cc(-c2ccc(C=C3C(=O)c4ccccc4C3=O)o2)ccc1O`, the inhibition was 11%.

Turning to `Cc1cccc(-c2nc(-c3cccnc3)no2)c1`, the inhibition was 27%. With `CCOc1ccc(NC(=O)/C(C#N)=C\c2ccc(O)c(OCC)c2)cc1` the figure was 20%; with `O=C(CSc1nc2ccc(N3C(=O)c4ccccc4C3=O)cc2s1)c1ccc(F)cc1`, 43%; with `COC(=O)c1ccc(/C=C2\SC(=NCc3ccccc3)N(Cc3ccccc3)C2=O)cc1`, 59% (active). With `COc1cc(NC(=S)NC(=O)c2cccc(Cl)c2)ccc1NC(=O)c1cc2ccccc2o1` the figure was 11%. The result for `CCSCCOC(=O)C1=C(C)NC2=C(C(=O)CC(c3cccs3)C2)C1c1ccc(C)s1` (stereo not given) reads 11%. Regarding `O=C(c1ccccc1)c1cccc(NC(=O)C2CCCCC2)c1`, the inhibition was 51% (active).

In the case of `CN1C(=O)C(=Cc2ccc(I)o2)C(=O)N(C)C1=S`, the inhibition is 21%.

For `COC(=O)C(=C/C(C)=C/c1ccco1)C(=O)OC`, the inhibition is 1%.

`CCc1nnc(NC(=O)c2cnccn2)s1`: the inhibition was 9%.

Consider `COc1ccc(C(=O)NC(=S)Nc2ccc3oc(-c4ccccc4Cl)nc3c2)cc1Cl`, for which the inhibition is 53% (active). In the case of `O=C(CC1OC(=O)c2ccccc21)c1ccccc1` (stereo not given), the inhibition is 1%. The result for `CC(C)=C1C2CCC1C(C(=O)NCc1ccccc1)C2C(=O)O` (stereo not given) reads 0%; that for `COc1ccc(I)cc1S(=O)(=O)N1CCN(c2ccc(F)cc2)CC1`, 16%; that for `COc1ccc(C(=O)NC(=S)Nc2ccc3oc(-c4cccc(F)c4)nc3c2)cc1OC`, 7%. With `COCCOC(=O)C1=C(C)NC(=O)CC1c1ccccc1Br` (stereo not given) the figure was 3%; with `Cc1ccc(N2NC(=O)/C(=C/c3ccc(O)c([N+](=O)[O-])c3)C2=O)cc1`, 8%; with `O=C(COc1ccccc1[N+](=O)[O-])N/N=C/c1cc(I)ccc1O`, 5%. With `Brc1ccc(-c2nnnn2-c2ccccc2)cc1`, the inhibition was 12%. With `COc1ccc(-n2nc3cc(C)c(NC(=O)c4ccc(-c5cccc([N+](=O)[O-])c5)o4)cc3n2)cc1` the figure was 42%. Turning to `Cc1cccc(N2C(=O)C(Cl)=C(Cl)C2=O)c1C`, the inhibition is 4%. The result for `Cc1cccc(-c2nc3cc(NC(=O)Cc4ccccc4)ccc3o2)c1` reads 12%. The result for `O=C(COC(=O)c1ccc2c(c1)OCCO2)c1ccc(Br)cc1` reads 0%. As for `CCOC(=O)C1=C(C)NC2=C(C(=O)CC(c3ccc(OC)cc3)C2)C1c1ccccc1OC(C)C` (stereo not given), the inhibition is 1%.

For `Cc1nc(-c2ccccc2)sc1C(=O)Nc1ccc(-c2cn3ccccc3n2)cc1`, the inhibition is 6%.
